Measured values: PubChem BioAssay
Activity calls are given as the source filed them. The rule behind the calls is not given here.

Each compound was assayed on Aerobactin synthetase IucA (Klebsiella pneumoniae, hypervirulent) (assay: biochemical IucA inhibition screen of LOPAC library by absorbance (AID 1346212;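 note: 100% = no compound wells and 0% = no enzyme wells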)). Conditions: IucA enzyme assay, absorbance (OD) readout; stronger effect = lower value;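 tested at 8 µM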.

Which remaining activity does the source give for c1ccc(CN2CCC3(CCCc4ccccc43)CC2)cc1 here?
The remaining activity was 103% (inactive).

COc1ccc(CC(C)NCC(O)c2ccc(O)c(NC=O)c2)cc1 (stereo not given) was tested. Which remaining activity did it give?
Its remaining activity is 102% (inactive).

With NO as the compound, how does the remaining activity read?
Its remaining activity is 100% (inactive).

Which remaining activity does the source give for O=C1CCC(c2ccc(-n3ccnc3)cc2)=NN1 here?
The remaining activity was 111% (inactive).

CC(C)(C)c1cc(/C=C(\C#N)C(N)=S)cc(C(C)(C)C)c1O was tested. Which remaining activity did it give?
The remaining activity was 97.1% (inactive).

For O=Nc1ccc2oc(=O)ccc2c1, which remaining activity is on record?
Its remaining activity is 103% (inactive).

With COc1ccc2c(c1OC)C(=O)O[C@@H]2[C@H]1c2c(cc3c(c2OC)OCO3)CCN1C as the compound, how does the remaining activity read?
The remaining activity was 112% (inactive).

For CCN(c1nc(N)c(C(=O)N=C(N)N)nc1Cl)C(C)C, which remaining activity is on record?
Its remaining activity is 109% (inactive).

How did the remaining activity turn out when NC[C@@H]1O[C@H](O[C@H]2[C@@H](O)[C@H](O[C@@H]3[C@@H](O)[C@H](N)C[C@H](N)[C@H]3O[C@H]3O[C@H](CO)[C@@H](O)[C@H](O)[C@H]3N)O[C@@H]2CO)[C@H](N)[C@@H](O)[C@@H]1O was run?
Its remaining activity is 104% (inactive).

CN(Cc1cnc2nc(N)nc(N)c2n1)c1ccc(C(=O)N[C@@H](CCC(=O)O)C(=O)O)cc1 was tested. Which remaining activity did it give?
The remaining activity was 117% (inactive).

How did the remaining activity turn out when CN(C(=O)CCCOc1ccc2[nH]c(=O)ccc2c1)C1CCCCC1 was run?
The remaining activity was 124% (inactive).

Which remaining activity does the source give for C#C[C@]1(O)CC[C@H]2[C@@H]3CCC4=Cc5oncc5C[C@]4(C)[C@H]3CC[C@@]21C here?
Its remaining activity is 101% (inactive).

For C=C/C(C)=C/[C@@]1(C)SC(=O)C(C)=C1O, which remaining activity is on record?
The remaining activity was 123% (inactive).

Which remaining activity does the source give for [N-]=[N+]=Nc1ccc(C(=O)CSC[C@H](NC(=O)CC[C@H](N)C(=O)O)C(=O)NCC(=O)O)cc1 here?
Its remaining activity is 116% (inactive).

How did the remaining activity turn out when O=c1[nH]c2cc(Cl)ccc2c(O)c1-c1cccc(Oc2ccccc2)c1 was run?
The remaining activity was 120% (inactive).

CCCCCCCCCCC/C=C\C(C)(C)/C=C\CCCC(=O)O was tested. Which remaining activity did it give?
Its remaining activity is 86.5% (inactive).

How did the remaining activity turn out when NC(N)=NCCC[C@H](N)C(=O)O was run?
Its remaining activity is 111% (inactive).

NC1=NCC2c3ccccc3Cc3ccccc3N12 (stereo not given) was tested. Which remaining activity did it give?
The remaining activity was 91.6% (inactive).

For CC1(C)C(=O)N(CCN2CCC(C(=O)c3ccc(F)cc3)CC2)c2ccccc21, which remaining activity is on record?
The remaining activity was 118% (inactive).

NC(=O)OCC(COC(N)=O)c1ccccc1 was tested. Which remaining activity did it give?
Its remaining activity is 100% (inactive).

With NCCCCCCCCCCN as the compound, how does the remaining activity read?
The remaining activity was 104% (inactive).

Which remaining activity does the source give for CCCc1c(OCCCOc2ccc(OCC(=O)O)cc2)ccc(C(C)=O)c1O here?
The remaining activity was 101% (inactive).

OC[C@H]1NC[C@@H](O)[C@@H]1O was tested. Which remaining activity did it give?
Its remaining activity is 102% (inactive).

For CCCCCCCCCCCCCCCC(=O)NCCO, which remaining activity is on record?
The remaining activity was 118% (inactive).

CC(Oc1ccc(Oc2cnc3ccc(Cl)cc3n2)cc1)C(=O)O (stereo not given) was tested. Which remaining activity did it give?
The remaining activity was 108% (inactive).

With COc1cccc2c1[C@@H]1CN(CCCCn3c(=O)[nH]c4c(sc5ncc(-c6ccccc6)nc54)c3=O)C[C@@H]1CO2 as the compound, how does the remaining activity read?
The remaining activity was 98.2% (inactive).

How did the remaining activity turn out when C[N+](C)(C)CC=O was run?
Its remaining activity is 101% (inactive).

Which remaining activity does the source give for Brc1c(Br)c(Br)c2[nH]cnc2c1Br here?
The remaining activity was 110% (inactive).

Which remaining activity does the source give for O=c1[nH]c2ccccc2c2ccccc12 here?
The remaining activity was 97.7% (inactive).

How did the remaining activity turn out when COC(=O)C(N)Cc1ccc(Cl)cc1 (stereo not given) was run?
Its remaining activity is 91.4% (inactive).

How did the remaining activity turn out when CCCCCCCCCCCCCCCCCC(=O)NCC(COP(=O)([O-])OCC[N+](C)(C)C)OCC (stereo not given) was run?
The remaining activity was 97.5% (inactive).

How did the remaining activity turn out when CC(C)(C=O)Cc1cc(C(C)(C)C)c(O)c(C(C)(C)C)c1 was run?
The remaining activity was 115% (inactive).

Which remaining activity does the source give for CC[C@H](C)C(=O)O[C@H]1CCC=C2C=C[C@H](C)[C@H](CC[C@@H]3C[C@@H](O)CC(=O)O3)[C@H]21 here?
Its remaining activity is 118% (inactive).

Which remaining activity does the source give for O=C(c1cc(O)c(O)c([N+](=O)[O-])c1)c1ccccc1F here?
The remaining activity was 104% (inactive).

COc1cc([C@@H]2c3cc4c(cc3[C@@H](O[C@@H]3O[C@@H]5CO[C@@H](C)O[C@H]5[C@H](O)[C@H]3O)[C@H]3COC(=O)[C@H]23)OCO4)cc(OC)c1O was tested. Which remaining activity did it give?
Its remaining activity is 127% (inactive).

With O=C(O)/C=C1\CCCc2ccccc2C1O (stereo not given) as the compound, how does the remaining activity read?
The remaining activity was 119% (inactive).

With COc1cc(CNC(=O)CCCCCCC(C)C)ccc1O as the compound, how does the remaining activity read?
The remaining activity was 96.1% (inactive).

For CNC(=O)[C@H]1O[C@@H](n2cnc3c(N)ncnc32)C(O)[C@H]1O (stereo not given in full), which remaining activity is on record?
Its remaining activity is 129% (inactive).

Which remaining activity does the source give for CCCCS(=N)(=O)CC[C@H](N)C(=O)O (stereo not given in full) here?
The remaining activity was 92.2% (inactive).

Cn1cc(C(F)(F)F)nc1-c1ccc(OCC(O)CNCCOc2ccc(O)c(C(N)=O)c2)cc1 (stereo not given) was tested. Which remaining activity did it give?
The remaining activity was 96.8% (inactive).
